# From PubChem BioAssay (NCI)
# The panel holds about 83,000 compounds, 20% with a hit somewhere; the sample as a whole holds those more often.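 Single-concentration screen, 48 h exposure, 96-well plates. Endpoint: percent growth. Below 10 = active.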 A number with no mark means an inactive call. Calls of active or inactive are those of the source.
# How the values were obtained:
# Test in all cases: NCI-60 one-dose screen, 48 h (100 = growth as untreated, 0 = no growth, -100 = all killed)
# Conditions in all cases: 10 µM unless noted
# HT29 colon = system: HT29 colon
# SNB-75 CNS = system: SNB-75 CNS
# SNB-19 CNS = system: SNB-19 CNS
# U251 CNS = system: U251 CNS
# PC-3 prostate = system: PC-3 prostate
# SK-MEL-5 melanoma = system: SK-MEL-5 melanoma
# UACC-62 melanoma = system: UACC-62 melanoma
# LOX IMVI melanoma = system: LOX IMVI melanoma
# SK-MEL-28 melanoma = system: SK-MEL-28 melanoma
# SK-MEL-2 melanoma = system: SK-MEL-2 melanoma
SMILES,growth (HT29 colon),growth (SNB-75 CNS),growth (SNB-19 CNS) [%],growth (U251 CNS),growth (PC-3 prostate),growth (SK-MEL-5 melanoma),growth (UACC-62 melanoma),growth (LOX IMVI melanoma),growth (SK-MEL-28 melanoma),growth (SK-MEL-2 melanoma)
CC(C)(C)Nc1nc2c(OCCc3ccccc3)cccn2c1-c1ccc(Cl)cc1,24.2%,51.7%,19.7,11.9%,3.08% (active),-71.6% (active),11.1%,2.87% (active),29.7%,-33.9% (active)
COc1ccc(/C=C/C(=O)c2ccc(NC(=O)CSc3nnc(-c4ccc5nc(-c6ccc(Cl)cc6)[nH]c5c4)o3)cc2)cc1,106%,98.5%,106,96%,82.5%,89.7%,83.8%,6.79% (active),113%,
CC(=O)Oc1ccccc1C(=O)Nc1ccc(C(=O)/C=C/c2ccncc2)cc1,5.38% (active),48.4%,76,21.1%,70.4%,74%,50.3%,-73.6% (active),55.8%,
CS(=O)(=O)c1ccc(-c2nc3ccccn3c2-c2nc3ccc([N+](=O)[O-])cc3[nH]2)cc1,109%,82.9%,99.6,104%,86.3%,95.2%,88.6%,100%,,
O=C(CCCN1C(=O)/C(=C/c2ccccc2F)SC1=S)N1CCOCC1,99.2%,79.3%,101,86.1%,105%,97.1%,81.5%,-63.6% (active),89.7%,
C#C[C@]1(O)CC[C@H]2[C@@H]3CC=C4c5sc(-c6ccc(F)cn6)nc5CC[C@]4(C)[C@H]3CC[C@@]21C,38.3%,-13.2% (active),31.5,15.7%,24.2%,33.4%,0.399% (active),-63.9% (active),-28.5% (active),
Cc1nc2cnc(N)c(C#Cc3cncc(C(=O)Nc4ccc(Cl)c(C(F)(F)F)c4)c3)c2nc1C,31.5%,44.6%,90,77.4%,85.3%,86.9%,39.7%,-77.4% (active),44.4%,14.4%
CN(C)CCCNc1c2ccccc2nc2c1oc1ccc(Cl)cc12,-34% (active),37.5%,43.3,33.4%,47.2%,47.9%,52.1%,-86.5% (active),43.8%,
COc1ccc(-c2nc3ccc(-c4nnc(SCC(=O)Nc5ccc(C(C)=O)cc5)o4)cc3[nH]2)cc1,116%,92.6%,119,104%,104%,93.5%,96%,108%,,
Cc1ccc(-c2nc(C(Cl)Cl)nc3cc(-c4ccccc4)nn23)cc1,-43.7% (active),-3.07% (active),14.8,-58.6% (active),26.8%,67.3%,55.7%,43.6%,1.35% (active),
O=C(CSc1nccc(=O)[nH]1)Nc1ccc(-c2nc3ccccc3[nH]2)cc1,109%,122%,103,106%,92.6%,99.7%,99.7%,96.9%,98.9%,107%
Clc1ccc2c(NCCCN3CCOCC3)c3oc4ccccc4c3nc2c1,25.6%,52.4%,54.1,34.5%,48.6%,79.7%,66.6%,17.3%,70.6%,
[Cl][Ru].c1ccc(-c2cc(-c3ccccn3)nc(-c3ccccn3)c2)cc1.c1ccc(-c2ccnc3c2ccc2c(-c4ccccc4)ccnc23)cc1,-47.6% (active),-20% (active),12.2,-54.8% (active),-7.82% (active),-94.9% (active),-68% (active),-71.4% (active),-73.5% (active),-91.6% (active)
